# In PubChem BioAssay (EPA / NIEHS):
# Inconclusive results are not listed. The source made the active and inactive calls. The calls were made as follows, unless noted: active = hit-call score of the fitted dose curve at least 0.9, where 1 is the maximum; inconclusive = response in the unintended direction; inactive = score below 0.9.
# Test system: guinea pig Dopamine Transporter (DAT), gene 100714898
# Assay: NVS_TR_gDAT: NovaScreen (NVS) Transporter Assay for guinea pig Dopamine Transporter (DAT) (AID 2283369);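 also: active compounds lower bound radioligand signal relative to DMSO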
# Method in brief: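 Test chemicals were incubated 2 h with guinea pig striatal membranes and a radioligand; bound label was separated by filtration and counted. Screening ran at 25 uM, followed by concentration-response testing to a 50 uM maximum.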
row,SMILES,AC50
1,CC1(C)CCC(=Cc2ccc(Cl)cc2)C1(O)Cn1cncn1 (stereo not drawn),1.19 µM (active)
2,CC1(C)C(C(=O)OC(C#N)c2cccc(Oc3ccccc3)c2)C1(C)C (stereo not drawn),15.8 µM (active)
3,Cc1cc(C)nc(Nc2ccccc2)n1,22 µM (active)

# Target: human Dopamine Transporter (DAT), SLC6A3 (gene 6531) (UniProt Q01959)
# Assay: NVS_TR_hDAT: NovaScreen (NVS) Transporter Assay for human Dopamine Transporter (DAT) (AID 2283374);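 also: activity means loss of bound radioligand signal relative to DMSO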
# Method in brief: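 Cell-free radioligand binding to extracted human DAT protein, read 1 h after dosing by filter-based scintillation counting. Loss of specific binding scored against DMSO baseline; primary screen in duplicate at 25 uM, actives then run in concentration series.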
# Chain of human Dopamine Transporter (DAT), SLC6A3 (gene 6531) (Q01959 whole entry, looked up): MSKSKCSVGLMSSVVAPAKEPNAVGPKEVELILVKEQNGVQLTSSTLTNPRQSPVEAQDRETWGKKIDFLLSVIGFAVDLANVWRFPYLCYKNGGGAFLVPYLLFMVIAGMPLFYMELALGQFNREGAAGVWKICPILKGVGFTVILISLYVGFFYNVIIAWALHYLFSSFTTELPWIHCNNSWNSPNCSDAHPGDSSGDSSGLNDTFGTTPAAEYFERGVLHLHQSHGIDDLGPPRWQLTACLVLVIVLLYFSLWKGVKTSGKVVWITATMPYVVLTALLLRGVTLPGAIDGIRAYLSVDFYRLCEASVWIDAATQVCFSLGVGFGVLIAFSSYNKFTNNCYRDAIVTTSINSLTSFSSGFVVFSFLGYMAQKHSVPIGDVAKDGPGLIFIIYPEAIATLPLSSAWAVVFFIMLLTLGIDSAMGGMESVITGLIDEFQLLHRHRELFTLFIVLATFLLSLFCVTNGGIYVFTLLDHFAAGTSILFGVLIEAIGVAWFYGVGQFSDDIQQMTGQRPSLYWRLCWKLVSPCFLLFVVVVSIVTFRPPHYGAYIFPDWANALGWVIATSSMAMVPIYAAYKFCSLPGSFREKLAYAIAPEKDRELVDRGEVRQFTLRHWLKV
SMILES,outcome,AC50
COC(=O)N(C(=O)N1CO[C@@]2(C(=O)OC)Cc3cc(Cl)ccc3C2=N1)c1ccc(OC(F)(F)F)cc1,inactive,
CC1(C)CCC(=Cc2ccc(Cl)cc2)C1(O)Cn1cncn1 (stereo not drawn),,0.545 µM (active)
C=C(C)CN(CC)c1c([N+](=O)[O-])cc(C(F)(F)F)cc1[N+](=O)[O-],,7.64 µM (active)
CC1(C)C(C(=O)OC(C#N)c2cccc(Oc3ccccc3)c2)C1(C)C (stereo not drawn),,9.99 µM (active)
Cc1cc(C)nc(Nc2ccccc2)n1,,25 µM (active)

# Target: Norway rat Vesicular Monoamine Transporter (VMAT2), neurotransmitter transporter, Slc18a2 (gene 25549) (UniProt Q01827)
# Assay: NVS_TR_rVMAT2: NovaScreen (NVS) Transporter Assay for Norway rat Vesicular Monoamine Transporter (VMAT2), neurotransmitter transporter (AID 2283376);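 also: actives lower the bound radioligand signal below the DMSO level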
# Description: NVS_TR_rVMAT2 is a biochemical, single-readout assay that uses extracted gene-proteins from Rat forebrain in a tissue-based cell-free assay. Measurements were taken 1 hour after chemical dosing in a 96-well plate.NVS_TR_rVMAT2 is one of one assay component(s) measured or calculated from the NVS_TR_rVMAT2 assay. It is designed to make measurements of radioligand binding, a form of binding reporter, as detected with scintillation counting signals by Filter-based radiodetection technology.Data from the assay component NVS_TR_rVMAT2 was analyzed into 1 assay endpoint. This assay endpoint, NVS_TR_rVMAT2, was analyzed in the positive analysis fitting direction relative to DMSO as the negative control and baseline of activity. Using a type of binding reporter, loss-of-signal activity can be used to understand changes in the binding as they relate to the gene Slc18a2. Furthermore, this assay endpoint can be referred to as a primary readout, because the performed assay has only produced 1 assay endpoint. To generalize the intended target to other relatable targets, this assay endpoint is annotated to the transporter intended target family, where the subfamily is vesicular transporter.
# Binding assays used specific radioligands (tritiated, iodinated) with non-radioactive competitive displacement ligands in agonist or antagonist protocols (as indicated) and various reference compounds and inhibitors to titrate specific binding to receptors and transporters. Most enzyme assays (CYPs, kinases, phosphatases, proteases, HDACs) used recombinant protein and specific substrates (fluorescence mostly, some colorimetric and radioactive) and inhibitors, followed by a biochemical separation of substrate and product. All assays for the biochemical HTS were initially run in duplicate at a single concentration (10 uM for CYP450 assays and 25 uM for all others). […] Each assay was run with positive and negative controls, and concurrent controls on every plate. The follow-up (secondary) screen tested active chemical-pairs in concentration series, as well as a few additional assays not tested in the primary screen, some selected negative inactives, and several cases re-run in the concentration series for confirmatory purposes.
# Chain of Norway rat Vesicular Monoamine Transporter (VMAT2), neurotransmitter transporter, Slc18a2 (gene 25549) (Q01827 whole entry, looked up): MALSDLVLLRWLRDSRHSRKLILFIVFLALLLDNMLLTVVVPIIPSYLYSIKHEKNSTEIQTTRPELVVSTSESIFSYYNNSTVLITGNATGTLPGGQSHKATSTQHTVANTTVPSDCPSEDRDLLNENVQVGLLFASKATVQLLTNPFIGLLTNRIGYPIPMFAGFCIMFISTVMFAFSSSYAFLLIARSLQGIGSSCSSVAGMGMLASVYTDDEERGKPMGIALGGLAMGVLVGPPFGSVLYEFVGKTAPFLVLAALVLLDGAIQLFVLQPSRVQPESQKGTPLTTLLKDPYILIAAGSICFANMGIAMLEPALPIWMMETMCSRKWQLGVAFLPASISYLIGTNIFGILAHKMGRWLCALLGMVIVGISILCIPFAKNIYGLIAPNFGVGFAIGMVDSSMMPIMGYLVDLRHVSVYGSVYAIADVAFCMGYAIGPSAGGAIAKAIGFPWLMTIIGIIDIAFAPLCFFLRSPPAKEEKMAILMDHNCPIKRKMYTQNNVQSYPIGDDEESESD
row,SMILES,outcome
1,Clc1nc(Cl)nc(Nc2ccccc2Cl)n1,inactive
2,CC(C)NC(=O)N1CC(=O)N(c2cc(Cl)cc(Cl)c2)C1=O,inactive
3,CCOP(=S)(OCC)Oc1nc(Cl)n(C(C)C)n1,inactive
4,Cc1cc(C)nc(Nc2ccccc2)n1,inactive

# Target: human Norepinephrine Transporter (NET), SLC6A2 (gene 6530) (UniProt P23975)
# Assay: NVS_TR_hNET: NovaScreen (NVS) Transporter Assay for human Norepinephrine Transporter (NET) (AID 2283377);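 also: cell-free membrane protein extracted from CHO cells expressing human NET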
# Method in brief: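 Radioligand binding to human NET in cell-free CHO-derived protein preparations, read by filter-based scintillation counting 1 hour after dosing. Loss of signal versus DMSO baseline indicated displacement; primary screening in duplicate at 25 uM, actives then titrated.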
# Chain of human Norepinephrine Transporter (NET), SLC6A2 (gene 6530) (P23975 whole entry, looked up): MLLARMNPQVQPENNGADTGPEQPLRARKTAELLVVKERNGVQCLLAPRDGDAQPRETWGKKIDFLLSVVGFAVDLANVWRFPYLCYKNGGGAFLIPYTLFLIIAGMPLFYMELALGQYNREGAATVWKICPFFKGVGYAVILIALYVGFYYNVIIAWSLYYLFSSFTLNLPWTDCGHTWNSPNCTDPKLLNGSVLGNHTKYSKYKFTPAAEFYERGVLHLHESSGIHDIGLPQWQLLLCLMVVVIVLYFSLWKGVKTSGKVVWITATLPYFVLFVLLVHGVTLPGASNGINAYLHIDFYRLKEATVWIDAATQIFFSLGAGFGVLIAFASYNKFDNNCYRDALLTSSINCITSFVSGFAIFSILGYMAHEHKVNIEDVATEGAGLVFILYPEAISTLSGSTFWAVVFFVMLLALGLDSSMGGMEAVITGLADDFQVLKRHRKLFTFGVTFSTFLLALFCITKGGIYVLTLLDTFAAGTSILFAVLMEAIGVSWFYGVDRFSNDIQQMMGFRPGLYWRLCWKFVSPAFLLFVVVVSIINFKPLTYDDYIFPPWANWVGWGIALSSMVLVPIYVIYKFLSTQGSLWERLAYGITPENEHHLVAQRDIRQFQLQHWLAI
row,SMILES,AC50
1,C=C(C)CN(CC)c1c([N+](=O)[O-])cc(C(F)(F)F)cc1[N+](=O)[O-],7.07 µM (active)
2,O=P(O)(O)CCCl,10.6 µM (active)
3,Cc1cc(C)nc(Nc2ccccc2)n1,4.72 µM (active)

# Target: Agonist Androgen Response Element (ARE), AR (gene 367) (UniProt P10275)
# Assay: OT_AR_ARELUC_AG_1440: Odyssey Thera (OT) 24-hour CHO-K1 Luciferase Assay for Agonist Androgen Response Element (ARE) (AID 2283379)
# Method in brief: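 Seed CHO-K1 cells; dose compounds for 24 h; add D-luciferin plus ATP in PBS; read luminescence. Signal increase relative to vehicle defines agonist activity, with at least 3 replicate wells per sample.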
# Chain of Agonist Androgen Response Element (ARE), AR (gene 367) (P10275 whole entry, looked up): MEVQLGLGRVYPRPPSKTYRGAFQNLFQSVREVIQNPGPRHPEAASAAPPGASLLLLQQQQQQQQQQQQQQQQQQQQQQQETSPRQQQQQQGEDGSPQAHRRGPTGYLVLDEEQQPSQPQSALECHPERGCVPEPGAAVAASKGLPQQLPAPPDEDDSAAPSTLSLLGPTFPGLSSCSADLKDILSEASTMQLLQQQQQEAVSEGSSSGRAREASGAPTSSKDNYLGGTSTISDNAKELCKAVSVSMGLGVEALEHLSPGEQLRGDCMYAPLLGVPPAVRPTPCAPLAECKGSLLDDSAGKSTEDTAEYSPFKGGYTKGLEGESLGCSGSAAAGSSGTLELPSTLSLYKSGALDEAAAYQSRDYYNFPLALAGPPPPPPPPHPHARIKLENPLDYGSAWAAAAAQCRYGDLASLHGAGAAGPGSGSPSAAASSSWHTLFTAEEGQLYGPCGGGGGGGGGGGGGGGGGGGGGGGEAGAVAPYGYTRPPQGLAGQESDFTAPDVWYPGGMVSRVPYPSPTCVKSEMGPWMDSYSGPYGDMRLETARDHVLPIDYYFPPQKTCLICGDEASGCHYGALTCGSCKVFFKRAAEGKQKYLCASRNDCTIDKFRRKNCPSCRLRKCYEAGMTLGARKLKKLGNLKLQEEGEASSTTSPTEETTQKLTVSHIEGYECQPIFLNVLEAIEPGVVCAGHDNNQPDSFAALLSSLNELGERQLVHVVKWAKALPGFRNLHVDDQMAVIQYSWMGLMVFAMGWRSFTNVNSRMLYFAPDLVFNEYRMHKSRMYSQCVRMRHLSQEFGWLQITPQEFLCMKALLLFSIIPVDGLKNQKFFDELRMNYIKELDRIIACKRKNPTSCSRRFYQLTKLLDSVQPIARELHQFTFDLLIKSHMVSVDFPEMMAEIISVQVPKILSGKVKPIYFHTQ
row,SMILES,outcome
1,COC(=O)N(C(=O)N1CO[C@@]2(C(=O)OC)Cc3cc(Cl)ccc3C2=N1)c1ccc(OC(F)(F)F)cc1,inactive
2,Cc1cnc(C2=NC(C)(C(C)C)C(=O)N2)c(C(=O)O)c1 (stereo not drawn),inactive
3,CC1(C)CCC(=Cc2ccc(Cl)cc2)C1(O)Cn1cncn1 (stereo not drawn),inactive
4,Clc1cccc(C(Cl)(Cl)Cl)n1,inactive
5,COc1ccc(-c2ccccc2)cc1NNC(=O)OC(C)C,inactive
6,COC(=O)c1c(C(F)F)nc(C(F)(F)F)c(C2=NCCS2)c1CC(C)C,inactive
7,Nc1c(Cl)c(F)nc(OCC(=O)O)c1Cl,inactive

# Target: Estrogen receptor beta (Homo sapiens) (UniProt Q92731)
# Assay: OT_ER_ERbERb_1440: Odyssey Thera (OT) 24-hour HEK293T Protein-Complementation Assay for Estrogen Receptor-beta/-beta Homodimer (AID 2283380);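 also: fluorescence gain from ER beta LBD homodimer complementation read by laser scanning cytometry; scored as signal increase over DMSO baseline for both agonists and antagonists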
# Method in brief: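 HEK293T cells stably expressing human ER-beta LBD (aa 310-547) PCA homodimer pair, dosed 24 h; formaldehyde-fixed, Draq5-stained. Readout: increase in nuclear (agonist) or nuclear plus cytoplasmic (antagonist) fluorescence intensity versus DMSO, gain-of-signal fitting.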
# Chain of Estrogen receptor beta (Homo sapiens) (Q92731 whole entry, looked up, the tested form may be a part): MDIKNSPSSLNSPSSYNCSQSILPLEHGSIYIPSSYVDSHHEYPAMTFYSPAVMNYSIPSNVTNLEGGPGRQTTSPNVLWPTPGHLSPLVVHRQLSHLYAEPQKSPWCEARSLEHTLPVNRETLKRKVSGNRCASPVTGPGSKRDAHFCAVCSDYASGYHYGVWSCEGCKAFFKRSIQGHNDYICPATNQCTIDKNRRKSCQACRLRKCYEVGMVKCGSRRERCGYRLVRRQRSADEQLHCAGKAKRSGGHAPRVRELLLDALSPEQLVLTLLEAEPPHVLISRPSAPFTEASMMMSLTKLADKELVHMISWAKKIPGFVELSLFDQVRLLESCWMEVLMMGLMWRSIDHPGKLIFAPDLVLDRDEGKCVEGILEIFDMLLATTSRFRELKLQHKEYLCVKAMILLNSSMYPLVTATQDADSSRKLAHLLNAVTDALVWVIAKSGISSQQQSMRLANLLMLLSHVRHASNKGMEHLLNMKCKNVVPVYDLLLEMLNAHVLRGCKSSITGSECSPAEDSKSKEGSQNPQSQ
SMILES,outcome,AC50
COC(=O)N(C(=O)N1CO[C@@]2(C(=O)OC)Cc3cc(Cl)ccc3C2=N1)c1ccc(OC(F)(F)F)cc1,inactive,
CS(=O)(=O)c1ccc(C(=O)C2C(=O)CCCC2=O)c([N+](=O)[O-])c1,inactive,
CCOc1nc(C(Cl)(Cl)Cl)ns1,inactive,
CNC(=O)N(C)c1nnc(C(C)(C)C)s1,inactive,
Clc1nc(Cl)nc(Nc2ccccc2Cl)n1,inactive,
CCOc1nc(F)cc2nc(S(=O)(=O)Nc3c(Cl)cccc3Cl)nn12,inactive,
Cc1cnc(C2=NC(C)(C(C)C)C(=O)N2)c(C(=O)O)c1 (stereo not drawn),inactive,
COc1cc(Cl)c(OC)cc1Cl,inactive,
O=C(O)c1c(Cl)ccc2cc(Cl)cnc12,inactive,
COc1cc(OC)nc(NC(=O)NS(=O)(=O)c2ncccc2OCC(F)(F)F)n1,inactive,
COC(=O)NS(=O)(=O)c1ccc(N)cc1,inactive,
CC(C)Nc1nc(Cl)nc(NC(C)C)n1,inactive,
CC1(C)CCC(=Cc2ccc(Cl)cc2)C1(O)Cn1cncn1 (stereo not drawn),inactive,
C=C(C)CN(CC)c1c([N+](=O)[O-])cc(C(F)(F)F)cc1[N+](=O)[O-],inactive,
CN/C(=N\[N+](=O)[O-])NCc1cnc(Cl)s1,inactive,
COC(=O)NC(=S)Nc1ccccc1NC(=S)NC(=O)OC,inactive,
CC(C)N1C(=O)N(c2ccccc2)CSC1=NC(C)(C)C,,27.7 µM (active)
Clc1cccc(C(Cl)(Cl)Cl)n1,inactive,
COCC(=O)N(c1c(C)cccc1C)C(C)C(=O)OC (stereo not drawn),inactive,
COc1ccc(-c2ccccc2)cc1NNC(=O)OC(C)C,inactive,
COC(=O)c1c(C(F)F)nc(C(F)(F)F)c(C2=NCCS2)c1CC(C)C,,43.7 µM (active)
O=C(Nc1ccccc1-c1ccc(Cl)cc1)c1cccnc1Cl,inactive,
CCSC(=O)N1CCCCCC1,inactive,
COP(=O)(OC)O/C(C)=C/C(=O)N(C)C,inactive,
Nc1cnn(-c2ccccc2)c(=O)c1Cl,inactive,
Cc1nc(N(C)C)nc(OC(=O)N(C)C)c1C,inactive,
CC1(C)C(C(=O)OC(C#N)c2cccc(Oc3ccccc3)c2)C1(C)C (stereo not drawn),inactive,
C=CCOC(=O)C(C)(C)OC(=O)c1cc(-n2c(=O)cc(C(F)(F)F)n(C)c2=O)ccc1Cl,inactive,
Nc1c(Cl)c(F)nc(OCC(=O)O)c1Cl,inactive,
CCC(C)n1c(=O)[nH]c(C)c(Br)c1=O (stereo not drawn),inactive,

# Target: Estrogen receptor (Homo sapiens) (UniProt P03372)
# Assay: OT_ERa_GFPERaERE_0480: Odyssey Thera (OT) 8-hour HeLa Transcription Induction Assay for Estrogen Receptor (AID 2283381; active = hit-call score of the fitted dose curve at least 0.9, where 1 is the maximum; inactive = score below 0.9)
# Method in brief: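 HeLa cells expressing GFP reporter under estrogen response element, imaged 8 h after dosing. GFP induction quantified by high-content fluorescence microscopy image analysis; gain of signal fitted versus DMSO.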
# Chain of Estrogen receptor (Homo sapiens) (P03372 whole entry, looked up): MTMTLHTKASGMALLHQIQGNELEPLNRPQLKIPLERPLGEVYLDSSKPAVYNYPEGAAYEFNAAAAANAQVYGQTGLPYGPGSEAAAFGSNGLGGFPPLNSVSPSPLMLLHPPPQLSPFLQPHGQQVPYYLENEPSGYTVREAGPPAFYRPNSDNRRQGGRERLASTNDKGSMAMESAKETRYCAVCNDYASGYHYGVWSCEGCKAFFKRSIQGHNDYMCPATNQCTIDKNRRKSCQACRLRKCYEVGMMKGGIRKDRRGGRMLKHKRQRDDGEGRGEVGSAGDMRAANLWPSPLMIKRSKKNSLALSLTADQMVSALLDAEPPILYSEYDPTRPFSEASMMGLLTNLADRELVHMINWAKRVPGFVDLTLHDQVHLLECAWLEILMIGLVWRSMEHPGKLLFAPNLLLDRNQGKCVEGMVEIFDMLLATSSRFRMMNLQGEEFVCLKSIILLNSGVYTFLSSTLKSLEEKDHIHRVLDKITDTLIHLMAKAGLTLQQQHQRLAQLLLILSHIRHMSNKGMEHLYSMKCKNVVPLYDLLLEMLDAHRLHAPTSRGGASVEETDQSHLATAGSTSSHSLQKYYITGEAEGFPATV
row,SMILES,outcome
1,COC(=O)N(C(=O)N1CO[C@@]2(C(=O)OC)Cc3cc(Cl)ccc3C2=N1)c1ccc(OC(F)(F)F)cc1,inactive
2,CS(=O)(=O)c1ccc(C(=O)C2C(=O)CCCC2=O)c([N+](=O)[O-])c1,inactive
3,CCOc1nc(C(Cl)(Cl)Cl)ns1,inactive
4,CNC(=O)N(C)c1nnc(C(C)(C)C)s1,inactive
5,Clc1nc(Cl)nc(Nc2ccccc2Cl)n1,inactive
6,CCOc1nc(F)cc2nc(S(=O)(=O)Nc3c(Cl)cccc3Cl)nn12,inactive
7,Cc1cnc(C2=NC(C)(C(C)C)C(=O)N2)c(C(=O)O)c1 (stereo not drawn),inactive
8,CO/N=C(/C1=NOCCO1)c1ccccc1Oc1ncnc(Oc2ccccc2Cl)c1F,inactive
9,COc1cc(Cl)c(OC)cc1Cl,inactive
10,O=C(O)c1c(Cl)ccc2cc(Cl)cnc12,inactive
11,COc1cc(OC)nc(NC(=O)NS(=O)(=O)c2ncccc2OCC(F)(F)F)n1,inactive
12,COC(=O)NS(=O)(=O)c1ccc(N)cc1,inactive
13,CC(C)Nc1nc(Cl)nc(NC(C)C)n1,inactive
14,CC1(C)CCC(=Cc2ccc(Cl)cc2)C1(O)Cn1cncn1 (stereo not drawn),inactive
15,C=C(C)CN(CC)c1c([N+](=O)[O-])cc(C(F)(F)F)cc1[N+](=O)[O-],inactive
16,CC(C)NC(=O)N1CC(=O)N(c2cc(Cl)cc(Cl)c2)C1=O,inactive
17,CN/C(=N\[N+](=O)[O-])NCc1cnc(Cl)s1,inactive
18,COC(=O)NC(=S)Nc1ccccc1NC(=S)NC(=O)OC,inactive

row,SMILES,outcome
1,CC(C)N1C(=O)N(c2ccccc2)CSC1=NC(C)(C)C,inactive
2,Clc1cccc(C(Cl)(Cl)Cl)n1,inactive
3,O=P(O)(O)CCCl,inactive
4,COCC(=O)N(c1c(C)cccc1C)C(C)C(=O)OC (stereo not drawn),inactive
5,CCOP(=S)(OCC)Oc1nc(Cl)n(C(C)C)n1,inactive
6,COc1ccc(-c2ccccc2)cc1NNC(=O)OC(C)C,inactive
7,COCC(C)N(C(=O)CCl)c1c(C)csc1C (stereo not drawn),inactive
8,COC(=O)c1c(C(F)F)nc(C(F)(F)F)c(C2=NCCS2)c1CC(C)C,inactive
9,O=C(Nc1ccccc1-c1ccc(Cl)cc1)c1cccnc1Cl,inactive
10,CCSC(=O)N1CCCCCC1,inactive
11,COP(=O)(OC)O/C(C)=C/C(=O)N(C)C,inactive
12,Nc1cnn(-c2ccccc2)c(=O)c1Cl,inactive
13,Cc1nc(N(C)C)nc(OC(=O)N(C)C)c1C,inactive
14,CC1(C)C(C(=O)OC(C#N)c2cccc(Oc3ccccc3)c2)C1(C)C (stereo not drawn),inactive
15,C=CCOC(=O)C(C)(C)OC(=O)c1cc(-n2c(=O)cc(C(F)(F)F)n(C)c2=O)ccc1Cl,inactive
16,Cc1cc(C)nc(Nc2ccccc2)n1,inactive
17,Nc1c(Cl)c(F)nc(OCC(=O)O)c1Cl,inactive
18,CCC(C)n1c(=O)[nH]c(C)c(Br)c1=O (stereo not drawn),inactive
